# Source: PubChem (National Center for Advancing Translational Sciences (NCATS))
# The list is not random: actives were taken first. Their share in the collection is about 0.71%.
# Coupling enz = qHTS Assay for Inhibitors of Fructose-1,6-bisphosphate Aldolase from Giardia Lamblia: Coupling assay counterscreen; actives 0.67% (n = 290,000); coupling enzyme system counterscreen, AmpLite Red fluorescence; activity change, negative = inhibition, % at 58.2 µM, hits read low; in the data active = activity change below about -30%
#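 First, compound is pin-transferred into glyceraldehyde-3-phosphate coupling-enzyme reagent at 57.5 uM final and held 10 min at RT. Next, substrate, coupling system and AmpLite Red are added. After 20 min RT, fluorescence (525/598 nm) is read.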
# PI4K2A block = qHTS for small molecular inhibitors of PI4K2A; Phosphatidylinositol 4-kinase type 2-alpha (Homo sapiens), Q9BTU6; purified PI4K2A, ADP-Glo luminescence, 1 h; hits give low values; activity change, negative = inhibition, % at 76.9 µM; actives 0.13% (n = 420,000); AID 1346378, 2018; in the data active = activity change below about -50%; inconclusive = mostly about -30% to -49%;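 also: -100% = wells without enzyme as full effect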
# Target sequence (Q9BTU6 whole entry, looked up): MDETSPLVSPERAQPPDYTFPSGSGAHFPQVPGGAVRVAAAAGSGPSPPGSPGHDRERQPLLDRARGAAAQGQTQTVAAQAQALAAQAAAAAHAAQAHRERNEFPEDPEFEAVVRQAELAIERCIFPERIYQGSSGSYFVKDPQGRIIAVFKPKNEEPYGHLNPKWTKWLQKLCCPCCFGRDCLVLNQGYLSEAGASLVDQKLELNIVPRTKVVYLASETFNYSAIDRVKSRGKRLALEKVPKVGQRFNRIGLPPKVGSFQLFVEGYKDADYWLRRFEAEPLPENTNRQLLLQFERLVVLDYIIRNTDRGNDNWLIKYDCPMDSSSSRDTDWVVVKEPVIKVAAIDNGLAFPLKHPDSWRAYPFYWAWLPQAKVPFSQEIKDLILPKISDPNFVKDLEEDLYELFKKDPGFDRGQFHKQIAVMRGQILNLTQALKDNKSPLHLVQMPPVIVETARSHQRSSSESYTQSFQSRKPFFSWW
#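 In this quantitative HTS, ADP production by PI4K2A was quantified luminescently after 1 h at ambient temperature; 100 microM adenosine served as plate-quality control.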
# USP1 inh = Inhibitors of USP1/UAF1: Primary Screen | Potency, µM (doses to about 57.1 µM), inactives show at the highest dose activity change, negative = inhibition, usual class: inhibitors | AID 743255, 2014 | Ubiquitin carboxyl-terminal hydrolase 1 (Homo sapiens), O94782 | recombinant USP1/UAF1, Ub-Rhodamine cleavage fluorescence | actives 0.23% (n = 390,000); also: potency is read from the fitted curve at half-maximal effect; nearly all actives have a fitted effect of over 60% in size
#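 USP1/UAF1 complex at 1 nM was preincubated with compound for 15 min at room temperature, then Ub-Rho substrate (150nM final) was added. Fluorescence (480/540 nm) was read kinetically, 6 reads every 60 seconds.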
# USP2a inh = qHTS Assay for Inhibitors of Ubiquitin-specific Protease USP2a Using CHOP2 as the Reporter | USP2 core, Ub-CHOP2 coupled fluorogenic reporter, 485/531 | actives 0.01% (n = 330,000) | Ubiquitin carboxyl-terminal hydrolase 2 (Homo sapiens), O75604 | Potency, µM (highest dose often 38.3 µM), for inactives: at the highest dose activity change, negative = inhibition, usual class: inhibitors;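 also: potency is read from the fitted curve at half-maximal effect; plate controls were DMSO wells for no effect and full inhibition by NEM control for full effect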
#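 USP2 core (10nM final) preincubated 30min RT with compound in 20mM Tris-HCl pH 8.0, 2mM CaCl2, 2mM beta-mercaptoethanol, 0.05% CHAPS; 25nM Ub-CHOP2 plus 25nM reporter substrate added, fluorescence (Ex485/Em531) read after 60min.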
# GALK inh = qHTS Assay for Inhibitors of Human Galactokinase (GALK); P51570; Purified GALK, Kinase-Glo residual ATP luminescence; Potency, µM (series often up to 57.5 µM), inactives show at the highest dose activity change, negative = inhibition, actives largely listed as inhibitors; actives 0.007% (n = 270,000); AID 1868, 2009; also: potency is read from the fitted curve at half-maximal effect
#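 Kinase-Glo Plus luminescence measured ATP left after a 1 h room-temperature reaction. The reaction used 5 nM GALK, 100 uM galactose and 35 uM ATP at pH 8.0 (20 mM HEPES, 5 mM MgCl2, 60 mM NaCl, 1 mM DTT, 0.01% BSA).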
# Eya2 phos inh = qHTS Assay for Inhibitors of the Phosphatase Activity of Eya2 | Protein phosphatase EYA2 (Homo sapiens), O00167 | recombinant Eya2, OMFP fluorescence dephosphorylation (OMFP is methylfluorescein phosphate) | Potency, µM (top dose mostly 76.9 µM), for the others: at the top dose activity, negative = inhibition, usual class: inhibitors | actives 0.006% (n = 330,000); also: potency is read from the fitted curve at half-maximal effect
#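 Eya2 protein (added as 0.2 uM solution) was preincubated with compound for 10 min at ambient temperature in 50 mM HEPES pH 7.5, 50 mM NaCl, 5 uM MgCl2, 0.05% BSA, 1 mM DTT. OMFP (added at 50 uM) then reacted 10 min; fluorescence read at 485/525 nm.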
# The depositor's hits bear a star; ? = inconclusive; . = not tested or not shown. Unless noted, calls follow the shape of the dose curve; as a rule, active = well fitted curve in the direction sought with a large enough effect; inconclusive = small, poorly fitted or top-dose-only effect, or another doubt; inactive = no such curve, though single readings can be large; an effect the other way counts as inactive or inconclusive. Unless noted, % is scaled to controls: 0 for no effect and ±100 for the full control effect.
SMILES,Coupling enz,PI4K2A block,USP1 inh,USP2a inh,GALK inh,Eya2 phos inh
O=C1C[C@@H](O)[C@H](O)c2cccc(O)c21,.,-13,.,.,.,.
S=C(Nc1ccc(Cl)cc1)Nc1cccc2cnccc12,-48*,-5,?,1%,.,5%
CSc1nc(N)c2ncn([C@@H]3O[C@H](COP(=O)(O)OP(=O)(O)O)C(O)[C@H]3O)c2n1 (some centres undefined),.,0,.,.,.,2%
COc1cc(CNc2ccc(N3CCCC3)cc2)cc(Cl)c1OC,-27,-14,?,-10%,0%,-5%
O=C(Nc1ccc(N2CCOCC2)cc1)Nc1ccc2nc(-c3ccco3)c(-c3ccco3)nc2c1,-11,-4,-13%,-26%,-11%,0%
O=C(COC(=O)c1ccc(S(=O)(=O)NCc2ccco2)cc1)Nc1ccc(Cl)cn1,0,-52*,5%,-23%,-3%,6%
Cc1cccc(NC2=C(NCCO)C(=O)c3ccccc3C2=O)c1,-35*,?,32µM*,0%,6%,-2%
Cc1cccn2c(=O)c3cc(C#N)c(=O)n(-c4nnc(SCc5ccc(F)cc5)s4)c3nc12,.,0,-10%,.,.,.
O=C(O)[C@H](O)c1ccccc1,.,1,.,.,.,.
CCOC(=O)c1c(C)sc(-c2c(-c3ccc4c(c3)OCCO4)[nH]c3c2c(=O)n(C)c(=O)n3C)c1O,.,2,16µM*,.,.,.
O=C(Nc1ccc2nc(-c3ccco3)c(-c3ccco3)nc2c1)NC1CC1,-37*,?,?,1%,1%,3%
C/C(=C\C(=S)Nc1ccccc1)Nc1cccc2ccccc12,-49*,-3,-19%,0%,-1%,5%
CCCCC/C=C\C/C=C\C[C@H](O)/C=C/C=C\CCCC(=O)O,-1,.,.,.,.,.
COc1ccc(OC)c(NC(=O)NC2CCCCCCC2)c1,.,-4,-6%,1%,-1%,-9%
O=c1[nH]c2c(s1)C(c1ccco1)C1C3CCC(C3)C1S2 (centres undefined),-44*,-10,-17%,-1%,0%,18%
O=C(CSc1nnc(-c2ccccn2)n1-c1ccccc1)c1ccc(Cl)c(Cl)c1,.,-2,.,.,.,.
CC12C=C(/C=C/CCc3ccco3)C(C)(C1)[C@H](CCc1ccco1)CC2=O (some centres undefined),4,.,.,.,.,.
CCOC(=O)c1c(C)[nH]c(O)c1C=Nc1ccccc1,-6,-2,-6%,1%,0%,9%
CC(=O)Nc1ccc(NC(=O)CC2Nc3cccc4cccc(c34)NC2=O)cc1 (centres undefined),-20,-12,-3%,1%,1%,10%
